Test results reported in PubChem BioAssay.
Calls of active or inactive are those of the source.

How the values were obtained:
[1] = system: Human papillomavirus type 1a protein E7 (residues 44-93); experiment: small molecules binding HPV E7 44-93 – biochemical, small-molecule microarray, residues 44-93, 635 nm fluorescence, primary screen (AID 1108); conditions: fluorescence 635 nm, higher = more signal;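 also: E7 fragment applied at 1 µg/mL in TBST for 1 h at 4 C; score combines spot fluorescence with its signal to noise ratio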
[2] = hepatitis C replication reporter changes, two-sided – Huh7 cells, luciferase reporter, HCV replication inhibitor project, primary screen (AID 1109); conditions: Huh7 HCV replicon luciferase reporter, 48 h; higher = more signal;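 also: huh7 hepatoma cells harbouring a luciferase neomycin HCV replicon reporter; luciferase luminescence as measure of HCV replicon replication; test concentration not given here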
[3] = target: Left-right determination factor 2 (Homo sapiens) (UniProt O00292); experiment: small molecules binding LEFTY2 protein – biochemical, small-molecule microarray, 635 nm fluorescence scan, primary screen (AID 1110); conditions: higher = more signal
[4] = target: Calmodulin-1 (Homo sapiens) (UniProt P0DP23); experiment: small molecules binding calmodulin-1 with EGTA – biochemical, small-molecule microarray, Cy5-labelled CALM1, profiling panel (AID 1111); conditions: Cy5-CALM1 binding fluorescence, higher = more signal;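 also: labelled calmodulin applied in Tris saline Tween buffer holding calcium plus EGTA and DTT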
[5] = target: Calmodulin-1 (Homo sapiens) (UniProt P0DP23); experiment: small molecules binding Ca-loaded calmodulin-1 – biochemical, small-molecule microarray, Cy5-labelled CALM1, plus calcium, artefact control for SMM control-protein annotation, profiling panel (AID 1112); conditions: Cy5-CALM1 binding fluorescence, higher = more signal;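 also: score merges spot fluorescence with signal to noise from triplicate slides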
[6] = probe aWnt5a binding to arrayed compounds – biochemical, biotinylated probe, 635/667 nm fluorescence, primary screen (AID 1113); conditions: small-molecule microarray, higher = more signal;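 also: score merges 667 nm fluorescence intensity with signal-to-noise per printed feature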
[7] = probe aShh binding to arrayed compounds – biochemical, biotinylated probe, 635/667 nm fluorescence, primary screen (AID 1114); conditions: small-molecule microarray, higher = more signal;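 also: probe is biotin-labelled aShh protein from a stem cell growth factor screen; measures binding of labelled protein to compounds printed on the slide; score merges feature fluorescence at 667 nm with signal-to-noise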
[8] = probe aNog binding to arrayed compounds – biochemical, biotinylated probe, 635/667 nm fluorescence, primary screen (AID 1115); conditions: small-molecule microarray, higher = more signal;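 also: probe is biotinylated aNog protein used at 0.15 µg/mL for 1 h at 4 C; z-score combines 667 nm fluorescence of each spot with its signal to noise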
[9] = target: Torsin-1A-interacting protein 1 (Homo sapiens) (UniProt Q5JTV8); experiment: compound microarray binding of lysate hLAP1 – cell lysate, small-molecule microarray, COS7 lysate, 635/667 nm fluorescence, primary screen (AID 1116); conditions: 635 nm fluorescence, higher = more signal
[10] = target: Alpha-bungarotoxin (Bungarus multicinctus) (UniProt P60615); experiment: compounds binding labelled alpha-BTX control protein – biochemical, small-molecule microarray, Alexa647 label, 635/667 nm fluorescence, artefact control for SMM control protein annotation, profiling panel (AID 1117); conditions: alpha-BTX-A647 binding fluorescence, higher = more signal
Albumin (Bos taurus) = Albumin (Bos taurus) (UniProt P02769); experiment: compounds binding labelled BSA control protein – biochemical, small-molecule microarray, Alexa647 label, 635/667 nm fluorescence, artefact control for SMM control protein annotation, profiling panel (AID 1118); conditions: BSA-A647 binding, fluorescence 635 nm, higher = more signal;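 also: score merges 667 nm emission intensity and signal-to-noise per printed compound spot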
[11] = probe aXIP binding to arrayed compounds – biochemical, NeuroSMM set, 635/667 nm fluorescence, primary screen (AID 1119); conditions: small-molecule microarray, higher = more signal, called active from +8 up or from −8 down;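 also: probe is the protein aXip251-270 applied at 1 µg/mL to compound-printed slides; binding of probe to printed compounds measured as 667 nm fluorescence plus signal to noise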
[12] = probe aNOTCH3 binding on compound microarray – biochemical, small-molecule microarray, 635/667 nm fluorescence, primary screen (AID 1120); conditions: higher = more signal;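 also: probe is a biotin-tagged antibody raised against NOTCH3 rather than NOTCH3 protein; score merges spot fluorescence near 667 nm with spot signal to noise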
[13] = probe aNOTCH2 binding on compound microarray – biochemical, small-molecule microarray, 635/667 nm fluorescence, primary screen (AID 1121); conditions: higher = more signal;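 also: score merges feature fluorescence read at 667 nm with its signal to noise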
[14] = target: Carbonic anhydrase 2 (Homo sapiens) (UniProt P00918); experiment: compounds binding carbonic anhydrase 2 – biochemical, small-molecule microarray, Alexa647-labelled CAII, profiling panel (AID 1122); conditions: CAII-A647 binding fluorescence, higher = more signal
[15] = COS7 lysate on small-molecule microarray, probe aHis, 635 nm (AID 1123); conditions: COS7 cell lysate, fluorescence, higher = more signal;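 also: z-score combines 667nm fluorescence intensity with signal-to-noise per printed compound spot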
[16] = probe aLAP1 signal on lysate-treated microarray – cell lysate, small-molecule microarray, COS7 lysate, primary screen (AID 1124); conditions: probe aLAP1, fluorescence, higher = more signal;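 also: lysate comes from COS7 cells expressing LAP1 and is applied at 0.3 µg/mL; score merges spot fluorescence near 667 nm with signal-to-noise over triplicate slides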
Sam68 (KHDRBS1) = experiment: compounds binding KHDRBS1 protein – biochemical, small-molecule microarray, 635 nm fluorescence, primary screen (AID 1125); conditions: higher = more signal;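 also: score merges 667 nm channel intensity with signal to noise over triplicate slides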
[17] = system: Chordin-like protein 2 (CHRDL2); experiment: compounds binding chordin-like 2 – biochemical, small-molecule microarray, 635 nm fluorescence, primary screen (AID 1126); conditions: fluorescence 635 nm, higher = more signal;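 also: printed compound slides probed with Chrdl2 protein at 4 µg/mL for 1 h at 4 C; score merges 667 nm emission intensity with signal to noise over three replicate slides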
[18] = target: Concanavalin-A (Canavalia ensiformis) (UniProt P02866); experiment: compounds binding concanavalin A lectin – biochemical, small-molecule microarray, Alexa647 label, 635 nm, artefact control for SMM control protein annotation, primary screen (AID 1127); conditions: ConA-A647 binding fluorescence, higher = more signal;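 also: z combines 667 nm emission intensity with signal-to-noise across three replicate slides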
Concanavalin-A (Canavalia ensiformis), sequence (P02866 whole entry, looked up): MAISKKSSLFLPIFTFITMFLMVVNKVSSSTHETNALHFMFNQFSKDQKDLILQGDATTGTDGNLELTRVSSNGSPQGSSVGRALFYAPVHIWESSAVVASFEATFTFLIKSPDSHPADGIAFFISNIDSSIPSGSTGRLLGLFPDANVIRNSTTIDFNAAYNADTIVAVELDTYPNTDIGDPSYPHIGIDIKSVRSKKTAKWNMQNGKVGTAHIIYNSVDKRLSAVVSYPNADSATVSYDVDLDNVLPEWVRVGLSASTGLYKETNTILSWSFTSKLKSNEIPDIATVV

Left-right determination factor 2 (Homo sapiens), sequence (O00292 whole entry, looked up): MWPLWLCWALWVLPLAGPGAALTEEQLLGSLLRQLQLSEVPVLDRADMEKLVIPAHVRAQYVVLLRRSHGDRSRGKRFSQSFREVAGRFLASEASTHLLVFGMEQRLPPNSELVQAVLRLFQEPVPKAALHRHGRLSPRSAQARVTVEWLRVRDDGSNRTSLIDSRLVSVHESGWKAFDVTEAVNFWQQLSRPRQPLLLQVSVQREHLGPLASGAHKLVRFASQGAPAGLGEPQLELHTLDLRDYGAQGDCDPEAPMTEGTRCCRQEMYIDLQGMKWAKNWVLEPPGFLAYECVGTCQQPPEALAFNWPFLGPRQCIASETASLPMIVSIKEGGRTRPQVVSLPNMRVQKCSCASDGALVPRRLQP
Albumin (Bos taurus), sequence (P02769 whole entry, looked up): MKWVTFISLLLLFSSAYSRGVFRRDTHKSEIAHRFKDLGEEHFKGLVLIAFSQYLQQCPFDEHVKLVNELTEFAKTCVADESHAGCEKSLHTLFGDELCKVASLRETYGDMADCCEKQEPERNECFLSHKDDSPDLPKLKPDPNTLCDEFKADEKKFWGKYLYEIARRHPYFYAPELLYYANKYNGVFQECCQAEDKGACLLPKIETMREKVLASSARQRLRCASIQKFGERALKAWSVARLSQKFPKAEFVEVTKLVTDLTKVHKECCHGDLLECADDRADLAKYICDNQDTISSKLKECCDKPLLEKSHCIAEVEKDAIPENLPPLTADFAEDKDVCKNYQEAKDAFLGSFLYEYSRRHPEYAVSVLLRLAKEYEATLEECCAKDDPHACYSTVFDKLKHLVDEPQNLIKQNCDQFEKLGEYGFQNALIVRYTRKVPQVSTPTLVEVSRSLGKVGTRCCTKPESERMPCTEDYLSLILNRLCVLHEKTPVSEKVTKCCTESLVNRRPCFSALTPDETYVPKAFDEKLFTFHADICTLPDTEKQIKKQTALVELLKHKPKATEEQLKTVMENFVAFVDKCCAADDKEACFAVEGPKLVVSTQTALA
Alpha-bungarotoxin (Bungarus multicinctus), sequence (P60615 whole entry, looked up): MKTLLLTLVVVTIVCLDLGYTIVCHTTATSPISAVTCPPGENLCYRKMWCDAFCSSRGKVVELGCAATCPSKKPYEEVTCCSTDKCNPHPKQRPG
Torsin-1A-interacting protein 1 (Homo sapiens), sequence (Q5JTV8 whole entry, looked up): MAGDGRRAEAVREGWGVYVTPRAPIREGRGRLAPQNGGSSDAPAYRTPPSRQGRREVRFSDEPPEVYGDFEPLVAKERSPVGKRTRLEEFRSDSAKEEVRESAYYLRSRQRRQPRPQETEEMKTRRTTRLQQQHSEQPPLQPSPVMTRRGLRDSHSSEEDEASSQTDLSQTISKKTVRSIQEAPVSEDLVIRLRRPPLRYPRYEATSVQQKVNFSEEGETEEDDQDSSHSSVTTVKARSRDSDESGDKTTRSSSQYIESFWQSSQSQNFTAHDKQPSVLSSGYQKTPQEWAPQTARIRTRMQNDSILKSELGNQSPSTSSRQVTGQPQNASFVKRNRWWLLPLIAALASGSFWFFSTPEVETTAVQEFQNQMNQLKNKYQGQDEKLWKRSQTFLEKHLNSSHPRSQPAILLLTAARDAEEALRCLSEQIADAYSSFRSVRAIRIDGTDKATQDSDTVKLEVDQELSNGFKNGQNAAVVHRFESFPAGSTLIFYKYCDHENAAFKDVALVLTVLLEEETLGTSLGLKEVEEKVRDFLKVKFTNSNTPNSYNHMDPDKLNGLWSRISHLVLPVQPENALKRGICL

Compound | composite z-score [1] | z-score [2] | composite z-score [3] | composite z-score [4] | composite z-score [5] | composite z-score [6] | composite z-score [7] | composite z-score [8] | composite z-score [9] | composite z-score [10] | composite z-score (Albumin (Bos taurus)) | composite Z-score [11] | composite z-score [12] | composite z-score [13] | composite z-score [14] | composite z-score [15] | composite z-score [16] | composite z-score (Sam68 (KHDRBS1)) | composite z-score [17] | composite z-score [18]
CCOC(=O)NN=C1C[C@@H](O)[C@@H](O)[C@@H]2[C@@H]3C(=O)N(c4cccc(Oc5ccccc5)c4)C(=O)[C@@H]3CC[C@@H]12 | -0.269 | -0.912 | 0.144 | -0.0069 | -0.434 | -0.0165 | -0.32 | -0.444 | -0.127 | 1.32 | 0.736 | -0.147 (inactive) | -0.152 | -0.167 | 0.58 | 0.263 | 0.142 | -0.114 | -0.0646 | -0.245
CCCCc1nc2c(c3c1C[C@H](C)OC3)CN(CCOc1ccccc1)CC2 | 0.348 | -0.659 | 0.814 | -0.407 | -0.7 | -0.0738 | -0.0977 | -0.304 | 0.56 | 0.672 | 0.674 | 0.202 (inactive) | 0.058 | -0.11 | 0.221 | 0.686 | 0.135 | 1.06 | 0.726 | 0.975
CCCNC(=O)OC[C@H]1O[C@H](CCON=C(C)C)C=C[C@@H]1Oc1ccc(OC)cc1 | -0.599 | -1.12 | -0.143 | 0.608 | 0.304 | -0.0887 | -0.282 | -0.0927 | 0.587 | -0.132 | 0.317 | -0.0154 (inactive) | 0.154 | -0.0877 | 0.0464 | 0.857 | -0.384 | -0.209 | -0.186 | 0.853
Cc1ccc(S(=O)(=O)N[C@H]2COC(=O)CC=C[C@H](C)[C@@H](NS(=O)(=O)c3ccc(C)cc3)COC(=O)CC=C[C@@H]2C)cc1 | 0.584 | -0.622 | 0.518 | -0.324 | -0.6 | -0.351 | -0.476 | -0.0381 | -0.129 | 0.149 | -0.109 | -0.286 (inactive) | 0.0282 | -0.14 | -0.0386 | -0.364 | -0.242 | 0.0236 | 0.477 | 0.128
CC(CCN1CCCCc2nc(C)c(C)cc21)=NOC[C@@H](O)COCc1ccco1 | -1.68 | 0.0716 | 1.61 | -1.34 | -1.81 | -0.129 | 0.0121 | -0.911 | 0.43 | -0.527 | -0.732 | 1.28 (inactive) | 0.149 | -0.137 | -0.297 | -0.964 | -0.125 | 0.428 | 1.63 | -1.26
COc1ccc(O[C@H]2C=C[C@@H](c3ccccc3)O[C@@H]2COC(=O)CCC(C)=NOC[C@@H](O)[C@H]2O[C@@H]3OC(C)(C)O[C@@H]3[C@H]2O)cc1 | 1.07 | -0.0939 | 0.706 | -0.166 | -0.627 | 0.0001 | -0.291 | -0.232 | 0.419 | 0.0391 | -0.0217 | -0.212 (inactive) | -0.0284 | -0.101 | 0.325 | 0.337 | -0.123 | 1.01 | 0.728 | 0.249
C#CCCCON=C1C[C@@H](O)[C@@H](O)[C@@H]2[C@@H]3C(=O)N(C(C)(C)C)C(=O)[C@@H]3CC[C@H]12 | -0.149 | -0.134 | -0.0304 | -0.245 | -0.0493 | 0.0926 | -0.154 | -0.0675 | -0.0059 | 1.27 | 0.725 | -0.483 (inactive) | 0.0306 | -0.0272 | -0.466 | 0.126 | 0.0192 | -0.454 | 0.557 | -0.482
COCOc1ccc(Br)cc1C(=O)[C@@H]1O[C@H]1c1cccc(OC)c1 | -0.392 | -3.74 | 0.377 | -0.213 | -0.187 | -0.148 | -0.136 | -0.0428 | 0.616 | 0.187 | 0.591 | 0.374 (inactive) | -0.122 | -0.108 | 0.041 | 0.696 | 0.0365 | -0.395 | 0.589 | -1.26
CO[C@H]1COC(=O)CC=C[C@@H](C)[C@H](OC)COC(=O)[C@@H]2CCCN2C(=O)CC=C[C@@H]1C | -0.298 | 0.443 | 1.32 | -1.02 | -1.82 | -0.0819 | -0.138 | -0.748 | 0.159 | -0.41 | -0.871 | 0.668 (inactive) | -0.0077 | -0.107 | -0.377 | -0.339 | -0.322 | 0.672 | 1.32 | -0.222
COc1cccc([C@@H]2Oc3ccc(OC)cc3C(=O)[C@H]2O)c1 | 0.0299 | 2.25 | 0.386 | 0.111 | -0.397 | -0.157 | -0.0211 | -0.519 | -0.0655 | 1.11 | 0.78 | 0.0773 (inactive) | -0.0377 | -0.119 | 0.445 | -0.279 | 0.158 | 0.325 | 0.488 | 0.711
O=C1C[C@@H](O)[C@@H](O)[C@@H]2[C@@H]3C(=O)N(C[C@@H]4CCCO4)C(=O)[C@@H]3CC[C@H]12 | 0.265 | 0.624 | 0.903 | 0.0222 | -0.522 | -0.0478 | -0.0337 | 0.0309 | 0.224 | 0.384 | 0.225 | -0.472 (inactive) | 0.0197 | -0.203 | 0.0413 | 0.157 | -0.117 | 0.354 | 0.72 | 0.186
O=C1[C@H]2[C@H]3[C@H](O)[C@H](O)CC(=NO[C@@H]4O[C@H](CO)[C@@H](O)[C@H](O)[C@H]4O)[C@H]3CC[C@H]2C(=O)N1c1cccc(Oc2ccccc2)c1 | 0.583 | -0.243 | 0.723 | -0.0761 | -0.474 | -0.168 | -0.349 | -0.129 | 0.675 | -0.0791 | -0.0534 | 0.189 (inactive) | -0.118 | -0.133 | -0.0707 | 0.305 | 0.105 | 0.88 | 0.48 | 0.264
